Laboratory results from PubChem BioAssay AID1159580 (chemical genetic matrix, 2015).
Several values for one entry are separate records, joined by “and”; a condition that tells them apart may be missing. Equal entries are not always repeated. The whole screen tested about 5,500 compounds, of which about 2,000 (36%) were called active. Inconclusive results (about 18%) are left out. Cut-off read from the data, not from the text of the source: active = normalized growth mostly below about 0.91 (no sharp cut-off); inconclusive = no clear call, values can overlap the other calls; inactive = mostly above about 0.92. Some of the results follow.

Assay: chemical genetic growth profiling, strain panel (AID 1159580);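 note: tested at 20 µM; growth read once vehicle control cultures reached saturation at 30 °C; 1 = growth at the plate median or of vehicle wells; lower values mean less growth of the strain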
Conditions: S. cerevisiae deletion strains, growth OD

Measured: normalized growth

NCCc1ccc(O)cc1
inactive: locus YAL021C, strain ccr4, hits give low values 0.995 | locus YAL026C, strain drs2, hits give low values 0.963 | locus YAL030W, strain snc1, hits give low values 0.989 | locus YAL040C, strain CLN3, hits give low values 0.988 | locus YBL061C, strain skt5, hits give low values 0.975 | locus YBR009C, strain hhf1, hits give low values 0.985 | locus YBR021W, strain FUR4, hits give low values 0.97 | locus YBR023C, strain chs3, hits give low values 0.98 | locus YBR171W, strain sec66, hits give low values 0.957 | locus YBR229C, strain ROT2, hits give low values 0.999 | locus YBR231C, strain swc5, hits give low values 0.961 | locus YBR279W, strain paf1, hits give low values 0.983 | locus YCL011C, strain gbp2, hits give low values 0.997 | locus YCL016C, strain dcc1, hits give low values 1.01 | locus YCL029C, strain bik1, hits give low values 1.01 | locus YCL061C, strain MRC1 (second series), hits give low values 1.01 | locus YCL069W, strain vba3, hits give low values 0.99 | locus YCR088W, strain abp1, hits give low values 0.972 | locus YDL005C, strain med2, hits give low values 0.972 | locus YDL035C, strain GPR1, hits give low values 1.01 | locus YDL040C, strain nat1, hits give low values 0.984 | locus YDL074C, strain BRE1, hits give low values 0.99 | locus YDL101C, strain DUN1, hits give low values 1 | locus YDL185W, strain tfp1, hits give low values 1 | locus YDL192W, strain arf1, hits give low values 1 | locus YDR001C, strain nth1, hits give low values 0.975 | locus YDR069C, strain doa4, hits give low values 0.945 | locus YDR101C, strain arx1, hits give low values 0.991 | locus YDR137W, strain rgp1, hits give low values 0.981 | locus YDR150W, strain NUM1, hits give low values 1.01 | locus YDR159W, strain sac3, hits give low values 0.905 | locus YDR162C, strain NBP2, hits give low values 1.01 | locus YDR195W, strain ref2 0.928 | locus YDR297W, strain sur2, hits give low values 0.978 | locus YDR318W, strain mcm21, hits give low values 0.997 | locus YDR334W, strain swr1, hits give low values 0.967 | locus YDR335W, strain msn5, hits give low values 0.983 | locus YDR363W, strain ESC2, hits give low values 1.01 | locus YDR388W, hits give low values 1 | locus YDR392W, strain spt3, hits give low values 0.935 | locus YDR502C, strain sam2, hits give low values 0.989 | locus YEL003W, strain gim4, hits give low values 0.969 | locus YEL037C, strain rad23, hits give low values 0.977 | locus YEL061C, strain CIN8 (second series), hits give low values 0.975 | locus YEL061C, strain CIN8, hits give low values 1 | locus YER002W, strain NOP16, hits give low values 0.994 | locus YER015W, strain faa2, hits give low values 0.994 | locus YER016W, strain bim1, hits give low values 0.985 | locus YER110C, hits give low values 0.993 | locus YER111C, strain swi4, hits give low values 0.981 | locus YER155C, strain BEM2 (second series), hits give low values 0.951 | locus YER155C, strain BEM2, hits give low values 1.01 | locus YER167W, strain BCK2, hits give low values 1 | locus YFR010W, strain ubp6, hits give low values 0.957 | locus YGL078C, strain dbp3, hits give low values 0.994 | locus YGL086W, strain mad1, hits give low values 0.966 | locus YGL167C, strain pmr1, hits give low values 0.972 | locus YGL173C, strain kem1, hits give low values 0.964 | locus YGL227W, strain vid30, hits give low values 0.978 | locus YGL240W, strain doc1, hits give low values 0.96 | locus YGL248W, strain PDE1, hits give low values 1.01 | locus YGL253W, strain hxk2, hits give low values 0.972 | locus YGR078C, strain PAC10, hits give low values 1.01 | locus YGR135W, strain pre9, hits give low values 0.997 | locus YGR229C, strain SMI1, hits give low values 1.01 | locus YGR252W, strain gcn5, hits give low values 1.01 | locus YHR013C, strain ard1, hits give low values 0.97 | locus YHR027C, strain rpn1, hits give low values 0.99 | locus YHR030C, strain SLT2, hits give low values 1 and 0.976 | locus YHR079C, strain IRE1 (second series), hits give low values 0.994 | locus YHR079C, strain IRE1, hits give low values 0.976 | locus YHR094C, strain hxt1, hits give low values 1.01 | locus YHR129C, strain ARP1, hits give low values 1.01 | locus YHR142W, strain chs7, hits give low values 0.982 | locus YHR200W, strain rpn10, hits give low values 1.03 | locus YIL066C, strain RNR3, hits give low values 1.01 | locus YIL073C, strain SPO22, hits give low values 0.985 | locus YIL125W, strain kgd1, hits give low values 0.985 | locus YIR030C, strain dcg1, hits give low values 0.996 | locus YJL092W, strain hpr5, hits give low values 0.973 | locus YJL095W, strain BCK1 (second series), hits give low values 0.978 | locus YJL095W, strain BCK1, hits give low values 1.01 and 0.995 | locus YJL115W, strain asf1, hits give low values 0.963 | locus YJL129C, strain trk1, hits give low values 0.967 | locus YJL134W, strain LCB3, hits give low values 1.01 | locus YJL154C, strain vps35, hits give low values 0.975 | locus YJL164C, strain tpk1, hits give low values 0.998 | locus YJL166W, strain qcr8, hits give low values 0.986 | locus YJL168C, strain set2, hits give low values 1 | locus YJL187C, strain SWE1 (second series), hits give low values 1.01 | locus YJL187C, strain SWE1, hits give low values 0.984 | locus YJR043C, strain POL32, hits give low values 1.02 | locus YJR066W, strain TOR1, hits give low values 0.932
